Reference: the supplement of paper PMC10849652
The full data set covers some 8,800 targets. This sample favours those with a hit. About 0.5% of all pairs of compound and target were hits. Values without a mark were called inactive.

Assays:
Assay in all cases: log2 fold change, soluble protein after heating vs DMSO (PISA); higher = thermal stabilisation; K562 lysate, 10 uM; active = over 0.2 and 3.5 SD of the protein, either way, in both replicates (recomputed)
nilotinib = compound: Cc1cn(-c2cc(NC(=O)c3ccc(C)c(Nc4nccc(-c5cccnc5)n4)c3)cc(C(F)(F)F)c2)cn1 [nilotinib]
In short: (§1)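 The values are log-two fold changes in thermal stability compared with solvent controls and come from duplicates. They were obtained by TMTpro 16plex LC-MS/MS, with channel sums equalised, on the supernatant after 21,000xg for 90 min. That supernatant came from crude K562 extract at 1 mg/mL protein treated with 10 μM compound for 30 min, heated for 3 min across 48°C-58°C, pooled and brought to 0.5% NP-40 at 4°C.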

[1] = compound: Cc1nc(Nc2n[nH]c3c2CN(C(=O)N[C@H](CN(C)C)c2ccccc2)C3(C)C)c2sccc2n1
In short: as §1

dasatinib = compound: Cc1nc(Nc2ncc(C(=O)Nc3c(C)cccc3Cl)s2)cc(N2CCN(CCO)CC2)n1 [dasatinib]
In short: as §1

[2] = compound: Cc1ncc(-c2ccnc(Nc3ccc(S(C)(=O)=O)cc3)n2)n1C(C)C
In short: as §1

[3] = compound: Cn1cc(-c2ccc3c(c2)CCN3C(=O)Cc2cccc(C(F)(F)F)c2)c2c(N)ncnc21
In short: as §1

quisinostat = compound: Cn1cc(CNCC2CCN(c3ncc(C(=O)NO)cn3)CC2)c2ccccc21 [quisinostat]
In short: as §1

tipifarnib = compound: Cn1cncc1[C@@](N)(c1ccc(Cl)cc1)c1ccc2c(c1)c(-c1cccc(Cl)c1)cc(=O)n2C [tipifarnib]
In short: as §1

[4] = compound: NC(=O)Nc1cc(-c2cccc(F)c2)sc1C(=O)N[C@H]1CCCNC1
In short: as §1

[5] = compound: NC(=O)c1cnc(N[C@@H]2CCCC[C@@H]2N)nc1Nc1cccc(-n2nccn2)c1
In short: as §1

[6] = compound: NC1(c2ccc(-c3nc4ccn5c(=O)[nH]nc5c4cc3-c3ccccc3)cc2)CCC1
In short: as §1

[7] = compound: NCC(=O)Nc1ccc(-n2nc(C(F)(F)F)cc2-c2ccc3c(ccc4ccccc43)c2)cc1
In short: as §1

vorinostat = compound: O=C(CCCCCCC(=O)Nc1ccccc1)NO [vorinostat]
In short: as §1

silmitasertib = compound: O=C(O)c1ccc2c(c1)nc(Nc1cccc(Cl)c1)c1ccncc12 [silmitasertib]
In short: as §1

[8] = compound: O=C1NC(=O)C(c2cnc3ccccn23)=C1c1cn2c3c(cc(F)cc13)CN(C(=O)N1CCCCC1)CC2
In short: as §1

entospletinib = compound: c1cn2cc(-c3ccc4cn[nH]c4c3)nc(Nc3ccc(N4CCOCC4)cc3)c2n1 [entospletinib]
In short: as §1

Sequence of UniProt O43502 (O43502 whole entry, looked up): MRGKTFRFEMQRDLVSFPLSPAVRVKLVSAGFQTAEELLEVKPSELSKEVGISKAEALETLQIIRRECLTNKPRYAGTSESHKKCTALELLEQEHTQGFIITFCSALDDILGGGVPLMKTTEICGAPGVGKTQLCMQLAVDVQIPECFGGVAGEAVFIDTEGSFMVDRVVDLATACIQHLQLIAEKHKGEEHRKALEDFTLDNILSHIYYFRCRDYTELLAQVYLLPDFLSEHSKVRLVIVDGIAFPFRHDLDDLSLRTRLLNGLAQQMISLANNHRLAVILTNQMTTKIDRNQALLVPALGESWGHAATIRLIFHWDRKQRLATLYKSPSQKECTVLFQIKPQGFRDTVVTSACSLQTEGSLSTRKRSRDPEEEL
Sequence of UniProt Q9H0R6 (Q9H0R6 whole entry, looked up): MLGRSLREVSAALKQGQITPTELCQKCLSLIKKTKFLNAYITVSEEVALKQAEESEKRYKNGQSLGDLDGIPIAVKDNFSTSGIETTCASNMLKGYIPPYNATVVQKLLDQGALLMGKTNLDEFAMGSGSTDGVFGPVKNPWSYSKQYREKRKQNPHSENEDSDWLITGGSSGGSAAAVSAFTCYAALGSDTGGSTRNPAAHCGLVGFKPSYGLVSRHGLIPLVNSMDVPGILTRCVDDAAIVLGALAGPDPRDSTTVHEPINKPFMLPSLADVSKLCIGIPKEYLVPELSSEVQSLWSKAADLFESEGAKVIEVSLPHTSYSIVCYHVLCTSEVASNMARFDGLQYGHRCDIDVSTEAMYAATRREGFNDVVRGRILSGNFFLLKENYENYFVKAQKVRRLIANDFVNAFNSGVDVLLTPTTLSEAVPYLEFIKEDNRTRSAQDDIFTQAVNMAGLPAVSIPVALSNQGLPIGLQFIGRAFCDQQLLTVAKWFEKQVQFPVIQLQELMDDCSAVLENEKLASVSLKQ
Sequence of UniProt Q8TBN0 (Q8TBN0 whole entry, looked up): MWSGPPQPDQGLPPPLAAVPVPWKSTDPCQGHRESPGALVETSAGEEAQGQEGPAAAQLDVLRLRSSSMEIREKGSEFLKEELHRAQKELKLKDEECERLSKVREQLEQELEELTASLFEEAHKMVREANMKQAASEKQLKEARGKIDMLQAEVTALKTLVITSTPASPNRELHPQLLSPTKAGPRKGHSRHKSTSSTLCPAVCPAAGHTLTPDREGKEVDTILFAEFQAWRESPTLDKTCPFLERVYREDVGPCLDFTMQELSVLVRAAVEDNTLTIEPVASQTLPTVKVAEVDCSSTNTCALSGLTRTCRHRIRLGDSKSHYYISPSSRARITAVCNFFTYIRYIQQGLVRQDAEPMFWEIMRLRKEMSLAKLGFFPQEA
Sequence of UniProt P35241 (P35241 whole entry, looked up): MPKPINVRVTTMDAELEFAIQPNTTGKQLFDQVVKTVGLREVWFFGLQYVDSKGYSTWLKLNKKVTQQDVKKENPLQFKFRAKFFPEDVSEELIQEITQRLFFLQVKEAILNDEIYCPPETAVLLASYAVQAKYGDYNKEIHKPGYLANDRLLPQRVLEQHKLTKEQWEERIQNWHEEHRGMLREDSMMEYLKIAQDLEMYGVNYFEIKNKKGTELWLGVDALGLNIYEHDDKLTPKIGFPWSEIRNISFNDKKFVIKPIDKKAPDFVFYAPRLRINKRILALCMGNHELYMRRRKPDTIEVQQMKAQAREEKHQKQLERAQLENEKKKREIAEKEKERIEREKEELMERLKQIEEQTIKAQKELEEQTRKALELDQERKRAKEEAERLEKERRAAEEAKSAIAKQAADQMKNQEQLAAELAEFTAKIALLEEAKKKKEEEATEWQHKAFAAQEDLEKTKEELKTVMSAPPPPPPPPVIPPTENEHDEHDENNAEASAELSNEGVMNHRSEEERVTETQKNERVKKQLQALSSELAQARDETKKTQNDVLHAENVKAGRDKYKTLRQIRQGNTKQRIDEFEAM
Sequence of UniProt P40938 (P40938 whole entry, looked up): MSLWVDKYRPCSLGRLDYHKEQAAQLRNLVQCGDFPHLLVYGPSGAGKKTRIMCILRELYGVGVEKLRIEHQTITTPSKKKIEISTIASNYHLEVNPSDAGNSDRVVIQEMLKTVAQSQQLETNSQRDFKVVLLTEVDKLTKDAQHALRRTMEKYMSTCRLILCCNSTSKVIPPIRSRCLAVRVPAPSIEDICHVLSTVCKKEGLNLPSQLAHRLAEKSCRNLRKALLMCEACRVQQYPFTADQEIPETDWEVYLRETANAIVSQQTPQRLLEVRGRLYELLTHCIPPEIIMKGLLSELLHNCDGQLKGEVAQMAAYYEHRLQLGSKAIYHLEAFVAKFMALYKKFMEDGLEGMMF
Sequence of UniProt P04049 (P04049 whole entry, looked up): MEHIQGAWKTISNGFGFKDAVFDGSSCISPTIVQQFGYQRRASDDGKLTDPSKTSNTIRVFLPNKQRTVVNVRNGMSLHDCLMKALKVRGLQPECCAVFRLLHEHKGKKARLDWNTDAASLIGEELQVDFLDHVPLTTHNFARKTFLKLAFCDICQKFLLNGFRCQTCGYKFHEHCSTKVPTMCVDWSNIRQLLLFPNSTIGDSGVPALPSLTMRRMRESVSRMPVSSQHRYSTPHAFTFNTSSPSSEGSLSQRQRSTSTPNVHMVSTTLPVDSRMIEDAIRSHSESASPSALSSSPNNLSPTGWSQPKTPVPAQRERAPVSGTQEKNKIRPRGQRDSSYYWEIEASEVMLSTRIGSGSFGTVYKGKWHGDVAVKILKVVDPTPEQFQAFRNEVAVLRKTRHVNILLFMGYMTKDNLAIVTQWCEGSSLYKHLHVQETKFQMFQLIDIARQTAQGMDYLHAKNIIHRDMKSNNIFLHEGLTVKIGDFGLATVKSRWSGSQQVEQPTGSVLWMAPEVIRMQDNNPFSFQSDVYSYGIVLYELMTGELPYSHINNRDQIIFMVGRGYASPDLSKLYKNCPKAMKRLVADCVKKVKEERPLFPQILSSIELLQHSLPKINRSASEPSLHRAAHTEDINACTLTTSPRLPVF
Sequence of UniProt P78406 (P78406 whole entry, looked up): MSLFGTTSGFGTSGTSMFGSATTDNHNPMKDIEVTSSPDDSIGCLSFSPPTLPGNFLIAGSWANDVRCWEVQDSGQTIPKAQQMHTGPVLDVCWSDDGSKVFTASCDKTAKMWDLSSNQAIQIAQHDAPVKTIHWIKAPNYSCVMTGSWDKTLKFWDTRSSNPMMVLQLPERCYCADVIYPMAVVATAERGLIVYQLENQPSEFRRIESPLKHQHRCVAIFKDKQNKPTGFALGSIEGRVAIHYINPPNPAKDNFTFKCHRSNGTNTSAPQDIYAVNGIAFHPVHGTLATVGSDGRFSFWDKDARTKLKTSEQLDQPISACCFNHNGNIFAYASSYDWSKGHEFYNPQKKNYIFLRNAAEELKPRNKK
Sequence of UniProt P61586 (P61586 whole entry, looked up): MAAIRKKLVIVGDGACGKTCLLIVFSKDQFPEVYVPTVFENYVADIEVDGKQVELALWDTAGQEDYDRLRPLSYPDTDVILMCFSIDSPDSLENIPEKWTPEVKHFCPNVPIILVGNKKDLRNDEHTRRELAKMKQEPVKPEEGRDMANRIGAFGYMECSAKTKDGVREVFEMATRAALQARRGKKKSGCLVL
Sequence of UniProt Q8N122 (Q8N122 whole entry, looked up): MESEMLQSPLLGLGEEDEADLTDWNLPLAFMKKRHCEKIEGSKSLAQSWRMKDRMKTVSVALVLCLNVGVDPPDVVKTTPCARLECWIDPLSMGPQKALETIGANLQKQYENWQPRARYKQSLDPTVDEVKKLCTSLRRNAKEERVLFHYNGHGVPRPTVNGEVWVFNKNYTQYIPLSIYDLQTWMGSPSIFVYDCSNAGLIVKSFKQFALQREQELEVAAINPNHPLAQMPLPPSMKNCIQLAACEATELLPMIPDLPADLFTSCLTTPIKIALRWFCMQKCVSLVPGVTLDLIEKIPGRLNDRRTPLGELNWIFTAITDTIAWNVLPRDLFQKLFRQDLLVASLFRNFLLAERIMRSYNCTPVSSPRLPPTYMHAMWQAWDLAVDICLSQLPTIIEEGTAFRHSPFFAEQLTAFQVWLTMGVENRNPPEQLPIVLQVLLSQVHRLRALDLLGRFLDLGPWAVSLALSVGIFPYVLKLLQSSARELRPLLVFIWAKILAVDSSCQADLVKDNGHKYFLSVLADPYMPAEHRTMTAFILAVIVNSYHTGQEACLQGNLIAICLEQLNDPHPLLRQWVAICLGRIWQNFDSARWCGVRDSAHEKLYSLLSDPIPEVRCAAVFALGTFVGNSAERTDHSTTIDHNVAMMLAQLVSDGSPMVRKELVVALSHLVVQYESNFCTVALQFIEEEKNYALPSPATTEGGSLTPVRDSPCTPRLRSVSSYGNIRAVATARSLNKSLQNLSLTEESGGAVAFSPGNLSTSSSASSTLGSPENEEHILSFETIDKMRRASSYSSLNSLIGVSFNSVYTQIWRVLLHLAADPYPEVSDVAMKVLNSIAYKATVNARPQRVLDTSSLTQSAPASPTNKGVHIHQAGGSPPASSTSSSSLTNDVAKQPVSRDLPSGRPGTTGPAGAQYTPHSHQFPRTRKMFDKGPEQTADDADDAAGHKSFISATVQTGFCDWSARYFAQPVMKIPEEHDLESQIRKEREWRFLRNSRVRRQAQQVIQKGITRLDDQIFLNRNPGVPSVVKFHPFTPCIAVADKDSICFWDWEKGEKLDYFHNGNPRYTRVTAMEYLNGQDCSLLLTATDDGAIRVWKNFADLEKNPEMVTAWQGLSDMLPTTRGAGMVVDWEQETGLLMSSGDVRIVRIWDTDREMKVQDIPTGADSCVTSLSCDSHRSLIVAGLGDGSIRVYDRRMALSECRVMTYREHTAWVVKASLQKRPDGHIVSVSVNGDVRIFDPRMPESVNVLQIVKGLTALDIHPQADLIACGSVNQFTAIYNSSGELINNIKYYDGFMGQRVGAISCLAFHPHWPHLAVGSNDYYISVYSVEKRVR
Sequence of UniProt Q9Y6B6 (Q9Y6B6 whole entry, looked up): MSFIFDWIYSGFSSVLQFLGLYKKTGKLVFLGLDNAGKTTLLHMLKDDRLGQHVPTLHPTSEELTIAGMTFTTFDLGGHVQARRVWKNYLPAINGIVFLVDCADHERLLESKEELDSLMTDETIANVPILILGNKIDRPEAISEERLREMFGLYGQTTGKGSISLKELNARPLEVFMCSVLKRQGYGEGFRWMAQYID

| Target | log2 fold change (nilotinib) | log2 fold change [1] | log2 fold change (dasatinib) | log2 fold change [2] | log2 fold change [3] | log2 fold change (quisinostat) | log2 fold change (tipifarnib) | log2 fold change [4] | log2 fold change [5] | log2 fold change [6] | log2 fold change [7] | log2 fold change (vorinostat) | log2 fold change (silmitasertib) | log2 fold change [8] | log2 fold change (entospletinib) |
| --- | --- | --- | --- | --- | --- | --- | --- | --- | --- | --- | --- | --- | --- | --- | --- |
| RPS9 (UniProt P46781) | 0.001 | -0.023 | 0.067 | -0.039 | 0.023 | 0.141 | 0.022 | -0.037 | -0.015 | 0.039 | -0.03 | 0.125 | 0.042 | 0.002 | 0.004 |
| RPTOR (UniProt Q8N122) | -0.005 | -0.035 | -0.041 | -0.016 | 0.011 | -0.057 | 0.014 | 0.047 | 0.006 | -0.041 | 0.002 | -0.337 (active) | 0.048 | 0.012 | -0.01 |
| RAD51C (UniProt O43502) | 0.013 | 0.021 | -0.014 | 0.009 | -0.019 | 0.036 | 0.03 | 0.051 | 0.042 | -0.021 | 0.023 | -0.386 (active) | -0.003 | -0.015 | 0.065 |
| RHOA (UniProt P61586) | -0.08 | 0.104 | 0.017 | -0.008 | -0.013 | 0.167 | -0.021 | -0.004 | 0.008 | -0.062 | 0.03 | 0.064 | -0.009 | 0 | 0.022 |
| R3HCC1 (UniProt Q9Y3T6) | -0.023 | 0.012 | 0.043 | 0.011 | -0.049 | -0.014 | -0.058 | -0.036 | 0.003 | 0.038 | 0.045 | -0.259 (active) | -0.036 | -0.002 | 0.067 |
| QTRT2 isoform 4 (UniProt Q9H974) | -0.001 | -0.024 | 0.005 | -0.024 | -0.051 | -0.059 | 0.022 | 0.022 | 0.004 | 0.021 | 0.004 | 0.079 | -0.011 | -0.007 | 0.022 |
| RCAN1 (UniProt P53805) | -0.457 (active) | 0.008 | 0.023 | -0.055 | 0.038 | -0.217 | 0.131 | 0.117 | 0.088 | 0.036 | 0.082 | -0.197 | 0.02 | 0.02 | 0.031 |
| SEC13 isoform 3 (UniProt P55735) | -0.02 | 0.038 | -0.01 | 0.031 | 0.02 | 0.079 | -0.014 | 0.006 | 0.006 | -0.006 | -0.01 | -0.115 | 0.021 | -0.045 | -0.001 |
| RPS18 (UniProt P62269) | 0.004 | -0.02 | -0.009 | -0.039 | -0.018 | 0 | 0.031 | -0.018 | 0.014 | -0.006 | 0.033 | 0.081 | 0.019 | 0.007 | -0.02 |
| RHOU (UniProt Q7L0Q8) | -0.032 | -0.028 | -0.004 | 0.114 | 0.145 | -0.053 | 0.12 | 0.035 | -0.045 | 0.033 | 0.019 | -0.116 | 0.058 | -0.039 | 0.024 |
| RAF1 isoform 2 (UniProt P04049) | 0.054 | -0.005 | 0.169 | -0.094 | -0.022 | -0.06 | -0.036 | 0.063 | -0.021 | -0.008 | 0.126 | -0.304 (active) | 0.024 | 0.068 | -0.015 |
| RFC3 (UniProt P40938) | 0 | -0.05 | -0.036 | 0.034 | 0.021 | -0.081 | 0.002 | 0.094 | 0.01 | -0.006 | -0.01 | -0.365 (active) | 0.035 | 0.006 | 0.018 |
| RDX (UniProt P35241) | -0.003 | -0.006 | 0.037 | 0.048 | -0.008 | 0.047 | 0.013 | -0.007 | 0.002 | 0.006 | 0.002 | 0.129 | -0.017 | -0.008 | 0.023 |
| RALGAPA1 isoform 6 (UniProt Q6GYQ0) | -0.05 | -0.044 | -0.018 | -0.066 | 0.071 | -0.15 | 0.019 | 0.039 | 0.052 | -0.08 | 0.047 | 0.034 | -0.054 | -0.027 | -0.022 |
| RAP1B (UniProt F5GZG1) | 0.012 | -0.066 | 0.05 | -0.253 | 0.047 | -0.011 | -0.058 | 0.087 | -0.019 | -0.029 | -0.051 | -0.054 | -0.004 | -0.099 | -0.026 |
| RAE1 (UniProt P78406) | -0.093 | 0.042 | 0.002 | 0.012 | 0.033 | 0.038 | -0.053 | 0.026 | 0.024 | 0.015 | 0.007 | -0.126 | -0.022 | -0.062 | -0.024 |
| SAR1B (UniProt Q9Y6B6) | 0.202 | 0.101 | 0.047 | -0.013 | -0.038 | 0.028 | -0.217 | -0.02 | -0.092 | -0.016 | -0.083 | 0.155 | -0.103 | -0.044 | -0.053 |
| QRSL1 (UniProt Q9H0R6) | -0.022 | 0.031 | -0.018 | 0.069 | 0.07 | -0.054 | -0.002 | 0.034 | -0.02 | -0.031 | 0.066 | -0.308 (active) | 0.051 | 0.028 | 0.019 |
| RAB3IL1 (UniProt Q8TBN0) | -0.025 | -0.026 | -0.048 | 0.041 | 0.017 | -0.002 | 0.037 | 0.004 | 0.017 | 0.033 | -0.006 | -0.268 (active) | 0.025 | 0.07 | 0.015 |
| RDH11 (UniProt Q8TC12) | 0.034 | -0.05 | -0.075 | -0.045 | -0.021 | 0.038 | -0.038 | 0.103 | 0.034 | -0.011 | 0.008 | 0.038 | 0.022 | -0.047 | 0.014 |
| RABGGTB (UniProt P53611) | 0.005 | 0.003 | 0.017 | 0.006 | -0.009 | -0.02 | -0.013 | 0.033 | -0.016 | 0.031 | -0.058 | -0.286 (active) | 0.006 | -0.005 | -0.044 |
